From PubChem BioAssay come the findings set out here.

The test system of this assay is Human papillomavirus type 1a protein E7 (residues 44-93). The assay is described as follows: HPV1a E7 fragment binders on microarrays, primary screen, biochemical, small-molecule microarray, residues 44-93, 635 nm fluorescence (AID 1108).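 Further: E7 fragment applied at 1 µg/mL in TBST for 1 h at 4 C; score combines spot fluorescence with its signal to noise ratio.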 The note with it: small-molecule microarray binding, fluorescence 635 nm; higher = more signal.
In the case of `CO[C@H]1O[C@H](CO)[C@@H](OC(=O)Nc2ccc3c(c2)OCO3)[C@H](OC(=O)Nc2ccc3c(c2)OCO3)[C@@H]1OC(=O)Nc1ccc2c(c1)OCO2`, the composite z-score came to 1.49.
Then `CCOC(=O)C[C@H]1[C@H](OC(=O)c2ccccc2-c2ccccc2)[C@@H](NC(=O)c2ccc3ccccc3c2)c2cc(OCCCO)ccc2N1C(=O)c1ccccc1`, with 0.461; and `CC(C)[Si]1(C(C)C)OCc2cc(-c3ccc(-c4ccc(Cl)c(Cl)c4)o3)nc(-c3ccccc3)c21`, with -0.922.
In the case of `COc1ccc([C@H]2OC[C@@H]3C[C@H](Cc4ccccc4)C(=O)N32)cc1` it was 0.156; in that of `COC(=O)C(CC#Cc1ccc2c(c1)[C@]1(C(=O)N2)[C@H](c2ccc(O)cc2)N2[C@H](c3ccccc3)[C@H](c3ccccc3)OC(=O)[C@H]2[C@@H]1C(=O)NC[C@H](O)c1ccccc1)C(=O)OC`, 0.829; in that of `CC(=O)N1CC2(CC2)CC1c1ccccc1` (stereo not given), 0.753.
Then `COc1ccc([Si](C)(C)[C@@H]2[C@@H](CC(=O)N3CCC[C@H]3CO)O[C@]3(C(=O)N(Cc4cccc(N5C(=O)COc6ccccc65)c4)c4ccccc43)[C@H]2C)cc1`, with 1.35.
Consider `O=c1cccc(-c2ccc([N+](=O)[O-])cc2)o1`, for which the composite z-score is 0.79.
In the case of `N[C@@H](Cc1ccccc1)C(=O)NCc1cn(Cc2ccccc2)nn1` it was -0.132; in that of `O=C1C2C=CC(C(O)c3cccc(O)c3)N(Nc3ccc([N+](=O)[O-])cc3)C2C(=O)N1c1ccccc1` (stereo not given), 0.939.
In the case of `CC(C)c1ccc(NN2C(C(O)c3ccc(F)cc3)C=CC3C(=O)N(c4ccccc4)C(=O)C32)cc1` (stereo not given) it was 1.44; in that of `C=CC[C@@H](OC(=O)Nc1ccc(SC)cc1)c1ccc(O)c(F)c1`, -0.148; in that of `COc1cc2c(cc1O)C(C1CC1)N(C)CC2` (stereo not given), -1.01.
`O=C1CS(=O)(=O)C(c2cccc([N+](=O)[O-])c2)N1c1ccccc1` (stereo not given) yielded a composite z-score of -0.611.
In the case of `COC(=O)[C@@H]1N=C(c2ccc(OCCCO)cc2)O[C@@H]1c1ccccc1` it was -1.38; in that of `O=C1NC(=O)C2C1C=CC(C(O)c1ccco1)N2Nc1ccc(Cl)cc1Cl` (stereo not given), 0.478; in that of `COc1ccc([Si](C)(C)[C@@H]2[C@@H](CCO)O[C@]3(C(=O)N(Cc4cccc(NC(=O)[C@H](C)O)c4)c4ccccc43)[C@H]2C)cc1`, 1.36.
Take `CCCN1C(=O)[C@]2(Cc3ccccc31)N=C(c1ccc(OCCCO)cc1)O[C@@H]2c1ccccc1`: the composite z-score came to 1.42.
Then `CN(C)C(=O)[C@@]1(Cc2ccccc2)N=C(c2ccc(OCCCO)cc2)O[C@H]1c1ccccc1`, with 0.508; and `COCCOC(=O)N1C(=O)[C@@]2(c3cc(C#CC4(O)CCCCCC4)ccc31)[C@H](c1ccc(O)cc1)N1[C@H](c3ccccc3)[C@H](c3ccccc3)OC(=O)[C@H]1[C@@H]2C(=O)N1CCN(c2ncccn2)CC1`, with 1.35.
As to `COc1ccc(CCNC(=O)[C@@]2(Cc3ccccc3I)c3ccccc3C(=O)N(C3CCCCC3)[C@H]2c2ccc(CO)cc2)cc1`, the composite z-score is 1.3.
For `CCOC(=O)C=Cc1cccc(C)c1O`, the composite z-score was -0.377.
Then `C=CCC(OC(C)=O)[C@@H]1[C@@H](N(Cc2ccc(-c3cccc(C(F)(F)F)c3)o2)C(=O)Cc2ccc(OC)cc2)c2cc(OCCCO)ccc2N1C(=O)c1ccc(-c2ccccc2)cc1` (stereo not given in full), with -0.433; and `O=C1[C@H]2C=C(I)[C@H](C[C@@H]2OCCOCCO)[C@@]12CO2`, with 0.496.
The molecule `C#Cc1cc2ccccc2oc1=O` gave a composite z-score of -0.455.
In the case of `O=C(Cc1ccccc1)[C@H]1C2C=CCCC(c3ccccc3)=C2CN1Cc1ccccc1` (stereo not given in full) it was -0.75; in that of `O=C1O[C@@H](c2ccccc2)[C@@H](c2ccccc2)N2[C@@H](c3ccc(OCCO)cc3)[C@]3(C(=O)Nc4ccc(C#CC5=CCCCC5)cc43)[C@@H](C(=O)NC[C@H](O)c3ccccc3)[C@H]12`, 0.97; in that of `COc1cc2c(cc1O)C(C1CC1)N(Cc1cccc(OC(F)(F)F)c1)CC2` (stereo not given), -1.05.
With `[N-]=[N+]=NCc1ccccc1[C@@H]1OC(c2ccc(OCCCO)cc2)=N[C@]1(CCS(=O)(=O)c1ccccc1)C(=O)O`, the composite z-score worked out at 1.31.
Consider `[N-]=[N+]=NCc1ccccc1[C@H]1OC(c2ccc(OCCCO)cc2)=N[C@@]1(Cc1ccccc1N=[N+]=[N-])C(=O)NCC(O)CO` (stereo not given in full), for which the composite z-score worked out at 1.46.
In the case of `COCCOC(=O)N1C(=O)[C@@]2(c3ccccc31)[C@H](C(=O)NC[C@H](O)c1ccccc1)[C@H]1C(=O)O[C@H](c3ccccc3)[C@H](c3ccccc3)N1[C@@H]2c1ccc(O)cc1` it was 1.44.
`O=C1OCCC/C=C\[C@H]2OC34C=CCN(c5ccc6ccccc6c5)C(=O)[C@H]3N(CCO)C(=O)[C@@H]4C12` (stereo not given in full) displayed a composite z-score of -0.983.
`CCOC(=O)C[C@H]1[C@H](OC(=O)Cc2ccc3c(c2)OCO3)[C@@H](NC(=O)c2ccc3ccccc3n2)c2cc(OCCCO)ccc2N1C(=O)c1ccc2ccccc2n1` displayed a composite z-score of 0.0977.
With `CC[C@@H]1C=C(C(=O)O)[C@H](c2ccccc2)N1S(=O)(=O)c1ccc(C)cc1`, the composite z-score was determined as 0.807.
Then `CC(C)N1C(=O)C[C@@](C(=O)O)(c2ccc([N+](=O)[O-])cc2)[C@H]1c1ccc(CO)cc1`, with 0.48.
